In PubChem BioAssay (EPA / NIEHS):
More than one record can exist for a structure, and the calls need not agree. Calls of active or inactive are those of the source. Rule for the calls: active = hit-call score of the fitted dose curve at least 0.9, where 1 is the maximum; inactive = score below 0.9.

Test: CCTE_Mundy_HCI_Cortical_Synap_Neur_Matur_NeuriteSpotCountPerNeuron: CCTE's Synaptogenesis and Neurite Maturation Assay in rat cortical cells for Neurite Spot Count per Neuron Count, Mundy Lab (AID 2284215)
Procedure: CCTE_Mundy_HCI_Cortical_Synap&Neurite_Matur is a multiplexed, cell-based-readout assay that uses rat primary cortical cells with measurements taken at 288.33 hours after chemical dosing in a microplate: 96-well plate.CCTE_Mundy_HCI_Cortical_Synap_Neur_Matur_NeuriteSpotCountPerNeuron is one of eight components of the CCTE_Mundy_HCI_Cortical_Synap&Neurite_Matur assay. It measures synaptogenesis and neurite maturation related to number of neurite-associated synapses (synaptophysin puncta) per neuron using High Content Imaging of fluorescently labelled markers.[…] Using a type of morphology reporter, loss -of-signal activity can be used to understand developmental effects.
Cells are plated onto 96 well plates and allowed 2 hr for attachment to the substrate. At days in vitro (DIV) 5, Cytosine Arabinoside (AraC) is added to arrest glial cell growth. Chemicals are dosed and a media change is performed at DIV 7 of differentiation and is continued through DIV 12 when the experiment is terminated. Cells are fixed with […] and Hoechst Dye. Cells are stained using Millipore Mouse anti-MAP2MAB3418 (1:800) and Millipore Rabbit anti-Synaptophysinsc-1750 (1:250) primary antibodies and Alexa Fluor-488 goat anti-mouse and AlexaFluor-546 goat anti-rabbit secondary antibodies to label neuronal cell nuclei, synapses and neurites. A Cellomics ArrayScan VTi HCS Reader is used for automated image acquisition and analysis of neurite outgrowth.
With `COP(=O)(OC)O/C(C)=C/C(=O)N(C)C` the outcome was “inactive”.
For `CC(C)(C)C(=O)C(Oc1ccc(Cl)cc1)n1cncn1` (centres undefined), the AC50 was 7.48 µM (active).
For `CCSC(=O)N1CCCCCC1`, the outcome was “inactive”.
In the case of `O=C(Nc1ccccc1-c1ccc(Cl)cc1)c1cccnc1Cl`, the outcome is reported as “inactive”.
In the case of `CO/N=C(/C1=NOCCO1)c1ccccc1Oc1ncnc(Oc2ccccc2Cl)c1F`, the AC50 is reported as 2.16 µM (active).
In the case of `COP(=S)(OC)SCn1nnc2ccccc2c1=O`, the outcome is reported as “inactive”.
In the case of `C=C(C)CN(CC)c1c([N+](=O)[O-])cc(C(F)(F)F)cc1[N+](=O)[O-]`, the AC50 is reported as 6.14 µM (active).
For `CCOP(=O)(OCC)Oc1nc(Cl)c(Cl)cc1Cl`, the outcome was “inactive” and the AC50 was 9.92 µM (active).
For `CCN(CC)c1nc(C)cc(OP(=S)(OC)OC)n1`, the AC50 was 84.5 µM (active).
With `CC1(C)C(C=C(Cl)Cl)C1C(=O)OC(C#N)c1cccc(Oc2ccccc2)c1` (centres undefined) the outcome was “inactive”.
With `Cc1c(COC(=O)[C@@H]2[C@H](/C=C(\Cl)C(F)(F)F)C2(C)C)cccc1-c1ccccc1` the AC50 was 3.15 µM (active).
For `N#CN=C1SCCN1Cc1ccc(Cl)nc1`, the outcome was “inactive”.
With `COC(=O)N(C(=O)N1CO[C@@]2(C(=O)OC)Cc3cc(Cl)ccc3C2=N1)c1ccc(OC(F)(F)F)cc1` the outcome was “inactive”.
With `CCNC(=O)NC(=O)C(C#N)=NOC` the outcome was “inactive”.
In the case of `CNC(=O)Oc1cccc2ccccc12`, the outcome is reported as “inactive”.
With `CN/C(=N\[N+](=O)[O-])NCc1cnc(Cl)s1` the outcome was “inactive”.
In the case of `CS(=O)(=O)c1ccc(C(=O)C2C(=O)CCCC2=O)c([N+](=O)[O-])c1`, the outcome is reported as “inactive”.
For `CS(=O)(=O)c1cc(C(F)(F)F)ccc1C(=O)c1cnoc1C1CC1`, the outcome was “inactive”.
